The results in this text go back to PubChem BioAssay (Tox21).

Assay [1] can be described thus: qHTS assay to identify small molecule antagonists of the estrogen receptor alpha (ER-alpha) signaling pathway using the BG1 cell line in the presence of 0.1 nM 17-beta-estradiol - cell viability counter screen (AID 1259241). Also: nearly all actives have a fitted effect of over 40% in size. Also: potency is read from the fitted curve at half-maximal effect. The method in brief: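 In this screen, hormone-deprived VM7Luc4E2 cells were seeded at 4,000 per well, dosed with compound and 0.1 nM estradiol final, and incubated 22 hr at 37C and 5% CO2; fluorogenic live-cell protease signal reported viability.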

A short description of assay [2]: qHTS assay to identify small molecule antagonists of the androgen receptor (AR) signaling pathway using the MDA cell line in the presence of 0.5 nM R1881 - cell viability counter screen (AID 1259242). Also: nearly all actives have a fitted effect of over 45% in size. Also: potency is read from the fitted curve at half-maximal effect. The procedure, abridged: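 Steps: plate MDA-kb2 cells, rest 5 hr at 37C without CO2; pin in compounds in DMSO; add R1881 to 0.5 nM final; incubate 16 hr; add CellTiter-Fluor, 30 min; read fluorescence.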

Assay [3] can be described thus: qHTS assay to identify small molecule phospholipidosis (PLD) inducers (AID 1259344; active = well fitted curve in the direction sought with a large enough effect; an effect the other way counts as inactive or inconclusive). The procedure, abridged:
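Image-based: LipidTOX Red pit count/intensity per well and per cell; HepG2, 24 h compound at 37 C, PFA fixation, Hoechst counterstain.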

A short description of assay [4]: qHTS assay to identify small molecule HDAC inhibitors (AID 1259364).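 Also: wild-type HCT-116 cells with endogenous class I/II HDAC activity; top concentration of the series differs between compounds; nearly all actives have a fitted effect of over 45% in size.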 The method in brief:
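Cells (HCT-116, wild type) are seeded at 1,500 per well, incubated overnight, treated with compound in DMSO for 2 hr, then developed with HDAC-Glo I/II reagent for 30 min at room temperature.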

Assay [5] can be described thus: qHTS assay to identify small molecule HDAC inhibitors - cell viability counter screen (AID 1259365). Also: series mostly up to about 92 µM; nearly all actives have a fitted effect of over 50% in size. The method in brief: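 Measured quantity is CellTiter-Glo luminescence from wild-type HCT-116 cells after compound incubation of 2hr at 37C, 5% CO2; reagent developed 30min at room temperature.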
The nature of assay [6]: qHTS assay to identify small molecule antagonists of the sonic hedgehog signaling (Shh) pathway - cell viability counter screen (AID 1259367). Also: nearly all actives have a fitted effect of over 55% in size. Also: potency is read from the fitted curve at half-maximal effect. The method in brief: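 Tox21 library chemicals were tested on a Gli1-Luc NIH/3T3 clone (2,000 cells/well) stimulated by conditioned medium; viability was quantified as fluorescence from CellTiter-Fluor reagent added at 23 hr.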
A short description of assay [7]: qHTS assay to identify small molecule agonists of the sonic hedgehog signaling (Shh) pathway (AID 1259368; calls by dose curve;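 also: NIH/3T3-derived 3T3Gli1-Luc cells carrying a stable Gli1-driven firefly luciferase reporter; series mostly up to about 92 µM; nearly all actives have a fitted effect of over 15% in size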). The method in brief: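 Cells of a mouse NIH/3T3 clone stably expressing luciferase under the Gli1 transcriptional response element are exposed to test chemicals for 24 hr at 37 C. Pathway activation is detected as a rise in luminescence.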
Assay [8] is described as follows: qHTS assay to identify small molecule antagonists of the sonic hedgehog signaling (Shh) pathway (AID 1259369; calls by dose curve; also: nearly all actives have a fitted effect of over 45% in size; also: potency is read from the fitted curve at half-maximal effect). The method in brief:
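Cells are plated and held 4hr at 37 C, compounds (DMSO) are pinned in, conditioned medium is added to stimulate the pathway, and after 24hr luciferase reagent is added for 30min before luminescence is read.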

Assay [9] deals with Estrogen receptor beta (Homo sapiens) (UniProt Q92731). In words: qHTS assay to identify small molecule agonists of the estrogen receptor beta (ER-beta) signaling pathway (AID 1259377; active = well fitted activation curve with a large enough effect in the signal ratio in the repeat runs, not every such curve was filed as active; the % refers to the signal ratio). The procedure, abridged: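 Reporter cells (HEK293T, ER-beta-UAS-bla) receive compounds or DMSO after a 6 hr pre-incubation. They then incubate 16 hr at 37C/5% CO2, and fluorescence from LiveBLAzer B/G substrate is measured after 2 hours at room temperature.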
Chain of Estrogen receptor beta (Homo sapiens) (Q92731 whole entry, looked up): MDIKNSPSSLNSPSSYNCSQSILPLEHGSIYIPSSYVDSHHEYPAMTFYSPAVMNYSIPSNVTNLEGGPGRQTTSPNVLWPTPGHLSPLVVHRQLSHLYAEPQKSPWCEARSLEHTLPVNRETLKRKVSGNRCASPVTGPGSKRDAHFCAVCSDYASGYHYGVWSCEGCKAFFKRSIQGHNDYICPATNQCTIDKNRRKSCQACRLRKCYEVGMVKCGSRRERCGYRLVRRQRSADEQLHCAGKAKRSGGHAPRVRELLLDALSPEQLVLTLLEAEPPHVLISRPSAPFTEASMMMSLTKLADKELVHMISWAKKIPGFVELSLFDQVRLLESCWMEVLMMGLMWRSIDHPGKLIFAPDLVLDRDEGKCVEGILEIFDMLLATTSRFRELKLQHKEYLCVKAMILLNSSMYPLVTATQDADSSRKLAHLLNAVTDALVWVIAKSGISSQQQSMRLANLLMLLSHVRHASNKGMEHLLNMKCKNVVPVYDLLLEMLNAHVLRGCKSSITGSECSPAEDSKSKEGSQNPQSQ

Assay [10] can be described thus: qHTS assay to identify small molecule agonists of the androgen receptor (AR) signaling pathway in the presence of an antagonist - cell viability counter screen (AID 1259379). Also: nearly all actives have a fitted effect of over 25% in size. Also: potency is read from the fitted curve at half-maximal effect.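 As to activity change, negative = cytotoxicity: MDA-kb2 human breast cancer cells carrying an MMTV luciferase reporter; series mostly up to about 92 µM.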 The procedure, abridged:
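Cytotoxicity is assessed by CellTiter-Fluor in MDA-kb2 cells carrying an MMTV-driven luciferase reporter. Cells receive 3.0uM nilutamide plus compounds at 15 concentrations and incubate 16 hr at 37C without CO2 before fluorescence reading.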

Assay [11] can be described thus: qHTS assay to identify small molecule antagonists of the estrogen receptor beta (ER-beta) signaling pathway - cell viability counter screen (AID 1259382). Also: nearly all actives have a fitted effect of over 55% in size. Also: potency is read from the fitted curve at half-maximal effect. As to activity change, negative = cytotoxicity: series mostly up to about 92 µM. The procedure, abridged: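 Cytotoxicity counter screen multiplexed with the beta-lactamase antagonist assay: GripTite HEK293T ER-beta-bla cells were treated 16 hr with test chemicals in the presence of 1nM 17-beta-estradiol, and viability was measured by CellTiter-Glo.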

Assay [12] concerns the target Estrogen receptor (Homo sapiens) (UniProt P03372). In words: qHTS assay to identify small molecule antagonists of the estrogen receptor alpha (ER-alpha) signaling pathway using the BG1 cell line in the presence of 0.1 nM 17-beta-estradiol (AID 1259244). Also: nearly all actives have a fitted effect of over 50% in size. Also: potency is read from the fitted curve at half-maximal effect. The procedure, abridged:
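Antagonist mode: compounds in DMSO are pinned onto VM7Luc4E2 reporter cells, 0.1 nM final 17beta-estradiol is added, and after 22 h at 37C luciferase luminescence is measured with ONE-Glo.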

Assay [13] in a line: qHTS assay to identify small molecule agonists of the sonic hedgehog signaling (Shh) pathway - cell viability counter screen (AID 1259366). Also: nearly all actives have a fitted effect of over 50% in size. Also: potency is read from the fitted curve at half-maximal effect. The method in brief: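 In quantitative high-throughput format, 3T3 Gli1-Luc cells were exposed to compounds for 24hr and multiplexed for viability using CellTiter-Fluor, incubated 1hr at 37C before the fluorescence read.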
The nature of assay [14]: qHTS assay to identify small molecule agonists of the estrogen receptor beta (ER-beta) signaling pathway - cell viability counter screen (AID 1259380). Also: nearly all actives have a fitted effect of over 30% in size. Also: potency is read from the fitted curve at half-maximal effect. The method in brief: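 Cytotoxicity is measured in parallel with the reporter screen: after 16 hr compound exposure at 37C and a 2 hr LiveBLAzer step, CellTiter-Glo is added to the same ER-beta-UAS-bla HEK293T wells and luminescence read after 30 min.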

Assay [15] concerns the target Estrogen receptor (Homo sapiens) (UniProt P03372). In words: qHTS assay to identify small molecule agonists of the estrogen receptor alpha (ER-alpha) signaling pathway in the presence of an antagonist (AID 1259383; calls by dose curve; also: top concentration of the series differs between compounds; nearly all actives have a fitted effect of over 15% in size). The method in brief:
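Agonist-mode confirmation in the presence of the ER antagonist ICI-182,780 at 10.0nM final. Breast-derived VM7Luc4E2 reporter cells were exposed to compounds for 22hr, and ERE-driven luciferase was quantified by luminescence.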

The nature of assay [16]: qHTS assay to identify small molecule agonists or antagonists of the thyroid stimulating hormone receptor (TSHR) signaling pathway - wild type cell line counter screen (AID 1259384; calls by dose curve). The method in brief:
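Wild-type Hek293 cells, 800/well, 18 h at 37C, then compound with Ro20-1724 for 30 min RT. cAMP by HTRF (cAMP-d2/anti-cAMP cryptate), 1 h RT, fluorescence read. 15 concentrations, triplicates.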

Assay [17] has as its target Estrogen receptor beta (Homo sapiens) (UniProt Q92731). The assay can be described thus: qHTS assay to identify small molecule antagonists of the estrogen receptor beta (ER-beta) signaling pathway (AID 1259378; active = well fitted inhibition curve with a large enough effect in the signal ratio in the repeat runs, not every such curve was filed as active; the % refers to the signal ratio). The procedure, abridged: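 ER-beta-UAS-bla HEK293T cells in 2% charcoal-stripped FBS medium treated with compound plus 1nM final 17-beta-estradiol for 16 hr at 37C. Beta-lactamase reporter read by FRET substrate fluorescence after 2 hours at room temperature.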

The target in assay [18] is Thyrotropin receptor (Homo sapiens) (UniProt P16473). In words: qHTS assay to identify small molecule antagonists of the thyroid stimulating hormone receptor (TSHR) signaling pathway (AID 1259385; calls by dose curve; also: nearly all actives have a fitted effect of over 20% in size). The procedure, abridged:
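TSHR-HEK293 cells (800/well) plated 18 h, then compounds with Ro20-1724 and TSH at 1.5 ng/mL final, 30 min at room temperature. cAMP quantified by HTRF (cAMP-d2/anti-cAMP-cryptate, 1 h); 15 concentrations in triplicate.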

Unmarked numbers belong to inactive results. Results filed as inconclusive are left out. Activity calls are given as the source filed them. Unless noted, calls follow the shape of the dose curve; as a rule, active = well fitted curve in the direction sought with a large enough effect in the repeat runs; inconclusive = weak or mixed curves; inactive = no such curve, though single readings can be large; an effect the other way counts as inactive or inconclusive.
% is scaled to controls: 0 for no effect and ±100 for the full control effect.

Chain of Estrogen receptor (Homo sapiens) (P03372 whole entry, looked up): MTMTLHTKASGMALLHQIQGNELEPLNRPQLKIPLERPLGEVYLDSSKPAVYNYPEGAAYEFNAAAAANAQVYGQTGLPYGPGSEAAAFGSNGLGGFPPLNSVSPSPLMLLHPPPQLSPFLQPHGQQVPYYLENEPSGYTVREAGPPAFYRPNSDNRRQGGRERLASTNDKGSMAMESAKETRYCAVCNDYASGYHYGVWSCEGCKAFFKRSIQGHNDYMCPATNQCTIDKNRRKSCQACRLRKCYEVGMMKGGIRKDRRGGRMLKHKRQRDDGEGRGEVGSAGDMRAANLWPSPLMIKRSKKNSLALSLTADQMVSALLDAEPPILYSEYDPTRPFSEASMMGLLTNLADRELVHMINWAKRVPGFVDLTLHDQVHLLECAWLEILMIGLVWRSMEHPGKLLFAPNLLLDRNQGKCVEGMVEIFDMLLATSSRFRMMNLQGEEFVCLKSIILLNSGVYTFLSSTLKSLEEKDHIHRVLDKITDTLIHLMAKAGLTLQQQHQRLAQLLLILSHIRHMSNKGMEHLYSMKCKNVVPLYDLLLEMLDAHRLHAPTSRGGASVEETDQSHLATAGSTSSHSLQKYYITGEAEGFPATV
Chain of Thyrotropin receptor (Homo sapiens) (P16473 whole entry, looked up): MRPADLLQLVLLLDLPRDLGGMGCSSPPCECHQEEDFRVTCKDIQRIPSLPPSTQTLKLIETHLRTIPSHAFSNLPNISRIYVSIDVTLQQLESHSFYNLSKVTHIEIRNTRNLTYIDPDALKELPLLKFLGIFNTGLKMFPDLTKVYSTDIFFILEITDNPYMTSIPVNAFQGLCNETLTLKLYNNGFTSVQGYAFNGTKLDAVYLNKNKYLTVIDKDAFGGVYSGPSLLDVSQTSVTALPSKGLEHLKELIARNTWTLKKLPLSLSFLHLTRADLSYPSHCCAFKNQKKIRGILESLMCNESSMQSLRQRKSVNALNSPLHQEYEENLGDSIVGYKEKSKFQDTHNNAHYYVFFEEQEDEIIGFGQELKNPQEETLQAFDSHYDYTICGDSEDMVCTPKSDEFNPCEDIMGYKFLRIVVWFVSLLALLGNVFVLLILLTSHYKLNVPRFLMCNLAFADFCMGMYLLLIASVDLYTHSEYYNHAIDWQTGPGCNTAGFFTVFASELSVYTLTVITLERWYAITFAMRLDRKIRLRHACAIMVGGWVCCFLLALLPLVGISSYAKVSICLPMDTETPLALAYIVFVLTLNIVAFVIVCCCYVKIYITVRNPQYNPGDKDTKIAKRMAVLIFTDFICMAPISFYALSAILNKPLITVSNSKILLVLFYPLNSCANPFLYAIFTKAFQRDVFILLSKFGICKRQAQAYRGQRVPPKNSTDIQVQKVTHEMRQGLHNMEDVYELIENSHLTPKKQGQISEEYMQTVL

For `CCCC1O[C@@H]2C[C@H]3[C@@H]4CCC5=CC(=O)C=C[C@]5(C)[C@H]4[C@@H](O)C[C@]3(C)[C@]2(C(=O)CO)O1` (some centres undefined), the Potency result in assay [1], in assay [2], in [3], in assay [4], in assay [5] and in [7] was “inactive” throughout. Also, the Potency result in [9], in assay [10] and in [11] was “inactive” throughout. The Potency was 38.6 µM (active) in assay [6] and 7.7 µM (active) in [8].
As to `CCCC(c1cc(C(C)(C)C)c(O)cc1C)c1cc(C(C)(C)C)c(O)cc1C`, the Potency in [1] is 61.9 µM (active); in [2] it was 49.2 µM (active); in [12], 27.6 µM (active); in assay [13], 22 µM (active); in assay [6] it was 17.4 µM (active); in assay [10], 31 µM (active). Also, the Potency was 12.3 µM (active) in assay [14] and 13.9 µM (active) in assay [11]. The Potency result in assay [4], in [7] and in assay [15] was “inactive” in each case. In addition, the call in assay [16] was inactive.
`CCOC(=O)/C=C(C)/C=C/C=C(C)/C=C/c1c(C)cc(OC)c(C)c1C`: the Potency result in assay [1], in assay [2], in assay [3], in [4], in assay [5] and in [13] was “inactive” in each case. Further, the Potency result in [6], in assay [7], in [10], in [14], in [11] and in assay [15] was “inactive” each time. Further, the compound was classed as inactive in [16].
For the compound `CC(NN)c1ccccc1` (centres undefined), the activity change, negative = cytotoxicity is 6.27% [at 19 µM] in assay [1], -0.324% [at 19 µM] in assay [10], -2.17% [at 19 µM] in assay [14] and 1.73% [at 19 µM] in [11]. Also, the results for the viability change, negative = cytotoxic in assay [2] and in assay [13] were -1.49% [at 19 µM] and 2.68% [at 19 µM], respectively. The Potency entry in assay [3] and in assay [6] was “inactive” throughout. The activity change, negative = inhibition is 0.741% [at 19 µM] in assay [4] and 19.3% [at 19 µM] in assay [8]. Moreover, in assay [7], the activity change is 1.23% [at 18.9 µM, hits give high values]. Also, the cAMP activity change in [16] is 0.522% [at 18.9 µM].
As for `Cc1cccc(CN2CCN(C(c3ccccc3)c3ccc(Cl)cc3)CC2)c1` (centres undefined), the Potency result in assay [1], in assay [2], in assay [3], in assay [4], in [5] and in assay [13] was “inactive” in each case. In addition, the Potency result in [6], in assay [7], in assay [8], in assay [9], in [10] and in assay [14] was “inactive” in each case. Also, the Potency result in [11] and in assay [15] was “inactive” in each case. Further, in assay [16], the result was inactive.
Consider `CCOC(=O)O[C@]1(C(=O)OCCl)CC[C@H]2[C@@H]3CCC4=CC(=O)C=C[C@]4(C)[C@H]3[C@@H](O)C[C@@]21C`, for which the Potency result in [1], in [2], in assay [3], in assay [4], in assay [5] and in assay [13] was “inactive” each time. Moreover, the Potency entry in [6], in assay [7], in assay [9], in assay [17], in assay [10] and in assay [11] was “inactive” in each case. Besides, in assay [18], the Potency entry was “inactive”. Moreover, the Potency in assay [14] was 26.6 µM (active). Further, the compound was classed as inactive in [16].
`O=Cc1cc(O)ccc1Br`: the Potency result in [1], in [2], in assay [12], in [5], in assay [6] and in assay [7] was “inactive” each time. Also, the Potency result in [8], in [9], in [10], in [14], in [11] and in assay [15] was “inactive” in each case. In [18], the Potency entry was “inactive”. The compound was called inactive in [16].
In the case of `S=c1[nH]c2ccccc2s1`, the Potency entry in [1], in [2], in assay [3], in assay [9] and in [10] was “inactive” each time. Moreover, the Potency in assay [6] is 48.6 µM (active); in assay [8], 21.7 µM (active).
